# Measured values as given in ChEMBL document CHEMBL3988442, “University of Dundee, Small-Polar-MMV Screening Library” (2021).
# About 1,000 (1.4%) of roughly 69,000 compounds showed an effect of 50% or more. Many of the other results were omitted from the sample, so strong results are more common in it than they were.
# Tested on: Leishmania donovani
# Experiment: Leishmania intramacrophage assay
# Type: functional, organism-based
# Design: scale not given: in the data most compounds retested in dose-response had high values
smiles,measurement,setting,value
Cc1ccsc1CNCCCOc1ccccn1,Percent Effect,"30.3 µM, […]",-17.78%
COCC(=O)N1CCCC(COc2ccccc2C)C1 (configuration not stated),Percent Effect,"30.3 µM, […]",0.2743%
Cc1cc(N2CCC(N(C)C(=O)Nc3ccccc3)CC2)nc(C)n1,Percent Effect,"30 µM, 30.03 µM",11.78%
COc1ccccc1Cc1cncc(N2CC(C(=O)O)C2)n1.Cl,Percent Effect,"30.3 µM, […]",35.18%
CCC(C)Oc1ccc(CNCCc2c[nH]cn2)cc1Cl (configuration not stated),Percent Effect,"30.3 µM, […]",99.79%
Cc1noc(C)c1CN1CCC(NC(=O)OC(C)(C)C)CC1,Percent Effect,"30.3 µM, […]",3.614%
CCOCC1CN(C(=O)Cc2cccs2)Cc2ccnn2C1 (configuration not stated),Percent Effect,"30.3 µM, […]",34.28%
Cc1ccc(C(=O)NCCS(=O)(=O)N2CCSCC2)o1,Percent Effect,"30.3 µM, […]",-11.12%
COc1ccc(C)cc1Nc1nc2c(C)nn(C)c2c(=O)n1C,Percent Effect,"30.3 µM, […]",54.75%
O=C(c1ccc(F)c(F)c1)N1CCC[C@]2(C[C@@H](OCC3CC3)CO2)C1,Percent Effect,"30.3 µM, […]",53.63%
O=C(Nc1cccc(OCC(F)F)n1)c1ccncc1F,Percent Effect,"30.3 µM, […]",29.54%
CCc1nc(C2CCCN2Cc2nc(CCOC)no2)no1 (configuration not stated),Percent Effect,"30 µM, 30.03 µM",14.38%
O=C(c1cocn1)N1CCC[C@]2(C[C@@H](OCC3CC3)CO2)C1,Percent Effect,"30.3 µM, […]",14.29%
CCn1c(N)nc2cc(C(=O)NCCc3ccccc3C)cnc21,Percent Effect,"30 µM, 30.03 µM",29.75%
CN1C[C@@H](C(=O)N2CCOCC2)[C@@]2(CCc3ccccc3C(=O)N2)C1,Percent Effect,"30.3 µM, […]",0.0295%
Cc1ccc(SCCN(C)C(=O)c2cn([C@H]3CC[C@@H](N)CC3)nn2)cc1,Percent Effect,"30.3 µM, […]",-26.18%
Cc1nccn1CCN(C)c1nc(-c2cccnc2)nc2c1CCNC2,Percent Effect,"30.3 µM, […]",20.05%
COCCc1noc(C2CCN(S(=O)(=O)c3cccs3)CC2)n1,Percent Effect,"30.3 µM, […]",57.18%
CCCc1noc(C2CCN(S(=O)(=O)c3cccs3)CC2)n1,Percent Effect,"30.3 µM, […]",12.47%
O=C(O)C(F)(F)F.c1ncn(Cc2cnc3n2CCN(Cc2ccsc2)CC3)n1,Percent Effect,"30 µM, 30.03 µM",-12.88%
Cc1noc([C@H]2C[C@H]3CN(C(=O)C4CCOCC4)CC[C@@H]3O2)n1,Percent Effect,"30.3 µM, […]",60.92%
Cc1nc(C(=O)N(C)CC2CCCO2)nn1-c1ccccc1C(C)C (configuration not stated),Percent Effect,"30.3 µM, […]",0.9975%
O=C(O)C(F)(F)F.O=C([C@H]1COC[C@H]2CN(c3ncc(F)cn3)C[C@H]21)N1CCOCC1,Percent Effect,"30.3 µM, […]",11.96%
CC(C)(C)OC(=O)N[C@@H]1C[C@@H](O)CN(C(=O)c2cccc(F)c2)C[C@H]1O,Percent Effect,"30.3 µM, […]",29.87%
Cc1noc(C)c1CN(C)C(=O)Cn1c(=O)n(C)c2ccccc21,Percent Effect,"30.3 µM, […]",12.61%
CC(Nc1ncnc2c1CCNCC2)c1nc2c(s1)CCCC2 (configuration not stated),Percent Effect,"30.3 µM, […]",11.97%
C/N=C1\c2cc3cc(OC)ccc3n2CCN1C.Cl,Percent Effect,"30.3 µM, […]",10.14%
O=C1CC[C@H](C(=O)N(Cc2cccc(Br)c2)C2CC2)N1,Percent Effect,"30.3 µM, […]",50.36%
Cc1noc(C)c1CNCc1nn(-c2ccccc2)c2c1CCC2,Percent Effect,"30.3 µM, […]",-2.831%
CCc1cc(N2CCC(NCCc3ccc(C)o3)CC2)nc(C)n1,Percent Effect,"30.3 µM, […]",9.521%
Cc1ccc(S(=O)(=O)N2CCN(CCC#N)CC2)s1,Percent Effect,"30.3 µM, […]",34.19%
CCC(CNc1ncnc2oc(C)nc12)Cc1ccccc1 (configuration not stated),Percent Effect,"30.3 µM, […]",45.54%
Cl.c1cc(CC2CCCNC2)nc(NCCc2cnccn2)c1 (configuration not stated),Percent Effect,"30.3 µM, […]",2.895%
C[C@H]1C[C@H]2CN(C(=O)c3cccc4c3OCCO4)CC[C@H]2O1,Percent Effect,"30.3 µM, […]",-11.14%
O=c1cc(N2CCc3ccccc3C2)cnn1CCC1CCOC1 (configuration not stated),Percent Effect,"30.3 µM, […]",44.37%
CCNC(=O)C1CCCN(c2ccc3ccc(F)cc3n2)C1 (configuration not stated),Percent Effect,"30.3 µM, […]",4.617%
Cn1cc(-c2cc(-c3cnn(C)c3)n(CC(=O)NC3CC3)n2)cn1,Percent Effect,"30.3 µM, […]",-1.984%
CCc1nccn1CCNC1CCN(c2nc3ccc(Cl)cc3s2)CC1,Percent Effect,"30.3 µM, […]",98.8%
Cc1ccccc1OCn1ccc(C(=O)NCCN2CCOCC2)n1,Percent Effect,"30.3 µM, […]",-13.65%
CNC(=O)c1nc(CC(=O)Nc2cccc(C(F)(F)F)c2)no1,Percent Effect,"30.3 µM, […]",-13.79%
CCN1CCOCC12CCN(c1cnccn1)CC2.O=C(O)C(F)(F)F,Percent Effect,"30.3 µM, […]",19.49%
Cc1cccc(CN2CCc3ncnc(N4CCN(C)CC4)c3CC2)n1.O=C(O)C(F)(F)F.O=C(O)C(F)(F)F,Percent Effect,"30.3 µM, […]",55.42%
COCCN(Cc1cccs1)c1nc(CCN)nc2ccccc12,Percent Effect,"30.3 µM, […]",70.83%
Cc1c(C(=O)O)cnn1-c1ccc(-c2nc(C3CC3)no2)cn1,Percent Effect,"30.3 µM, […]",11.33%
CC(C)Cc1cc(NC(=O)c2cc(Cl)c[nH]2)n(C)n1,Percent Effect,30 µM,-56.19%
N#Cc1cccc(N2CCCC(CO)(Cc3ccccc3F)C2)n1 (configuration not stated),Percent Effect,"30.3 µM, […]",29.41%
OCC1(Cc2ccccc2F)CCCN(c2ccc3ccccc3n2)C1 (configuration not stated),Percent Effect,"30.3 µM, […]",23.98%
Nc1cc(N2CCCC(CO)(Cc3ccccc3F)C2)nc(N)n1 (configuration not stated),Percent Effect,"30.3 µM, […]",94.26%
N#Cc1cccnc1N1CCCC(CO)(Cc2ccccc2F)C1 (configuration not stated),Percent Effect,"30.3 µM, […]",2.884%
COc1cc(N2CCCC(CO)(Cc3ccccc3F)C2)ncn1 (configuration not stated),Percent Effect,"30.3 µM, […]",63.9%
CC(=O)c1ccc(N2CCCC(CO)(Cc3ccccc3F)C2)nc1 (configuration not stated),Percent Effect,"30.3 µM, […]",13.31%
CC(C)(C)c1cn2nc(N3CCC[C@@H]3CO)sc2n1,Percent Effect,"30 µM, 30.03 µM",20.83%
CN(C)C(=O)N1CCN(C(=O)c2ccc(Cl)c(Cl)c2)C(C)(C)C1,Percent Effect,"30.3 µM, […]",36.34%
CCc1nc(N2CCN(CCOC)CC2)c2cnn(C)c2n1,Percent Effect,"30.3 µM, […]",9.143%
CCNC(=O)CN(CC)C(=O)Cc1csc(C(C)C)n1,Percent Effect,"30.3 µM, […]",17.83%
Cc1ncccc1CNCC1COC2(CCCCC2)O1 (configuration not stated),Percent Effect,"30.3 µM, […]",19.04%
Cc1nc(NCCCn2cccn2)c2c(n1)c(C)nn2C,Percent Effect,"30.3 µM, […]",-31.03%
O=C(CNC(=O)c1cnc2ccccc2c1O)NCCCn1ccnc1,Percent Effect,"30.3 µM, […]",15.36%
CN1CCN(C[C@@H]2CN(C3Cc4ccccc4C3)C[C@@H]2CO)CC1,Percent Effect,"30.3 µM, […]",4.168%
CN(C)C[C@@H]1CN(C2CCN(c3ccccc3Cl)CC2)C[C@@H]1CO,Percent Effect,"30.3 µM, […]",52.98%
CN(CCO)C[C@@H]1CN(Cc2ccccc2-c2ccccc2)C[C@@H]1CO,Percent Effect,"30.3 µM, […]",83.9%
Cc1cc(F)ccc1N1CCC(N2C[C@@H](C)[C@@](C)(O)C2)CC1,Percent Effect,"30.3 µM, […]",44.3%
CN(C)C[C@@H]1CN(C(=O)Cc2ccccc2)C[C@@H]1CO,Percent Effect,"30.3 µM, […]",22.9%
CN(CCO)C[C@@H]1CN(C(=O)Cc2ccc3ccccc3c2)C[C@@H]1CO,Percent Effect,"30.3 µM, […]",-1.562%
CN(CCO)C[C@@H]1CN(C2CCN(c3ccccc3Cl)CC2)C[C@@H]1CO,Percent Effect,"30.3 µM, […]",89.6%
Cc1cc(F)ccc1N1CCC(N2C[C@@H](CN(C)C)[C@@H](CO)C2)CC1,Percent Effect,"30.3 µM, […]",95.44%
Cc1ccccc1CN1C[C@@H](CN(C)CCO)[C@@H](CO)C1,Percent Effect,"30.3 µM, […]",5.953%
CN(CCO)C[C@@H]1CN(Cc2ccccc2C#N)C[C@@H]1CO,Percent Effect,"30.3 µM, […]",12.29%
CN(CCO)C[C@@H]1CN(C(=O)c2c(F)cccc2Cl)C[C@@H]1CO,Percent Effect,"30 µM, 30.03 µM",27.13%
CN(C)C[C@@H]1CN(C(=O)c2cc(F)ccc2F)C[C@@H]1CO,Percent Effect,"30.3 µM, […]",22.29%
O=C(NCCSCc1ccco1)c1ccc(N2CCOCC2)cc1,Percent Effect,"30.3 µM, […]",-4.352%
CCc1nnc2n1CCN(C(=O)c1nc(-c3ccco3)sc1C)C2,Percent Effect,30 µM,1.353%
O=C(O)C(F)(F)F.O=C(c1ccoc1)N1C[C@@H]2OCCN(c3ncccn3)[C@@H]2C1,Percent Effect,"30.3 µM, […]",10.14%
CCc1nccn1-c1nccnc1C1CCCN(C(=O)COC)C1 (configuration not stated),Percent Effect,"30.3 µM, […]",11.67%
Cc1cc(=O)[nH]c(NCCNC(=O)C(c2ccc(F)cc2)N(C)C)n1 (configuration not stated),Percent Effect,"30 µM, 30.03 µM",-13%
OCC1(NCc2cnc(-c3cccs3)s2)CCOCC1,Percent Effect,"30.3 µM, […]",16.11%
O=C(C1CC=CC1)N1CCC2(CCC(=O)N2Cc2cccc(F)c2)CC1,Percent Effect,"30.3 µM, […]",15.71%
CCOc1ccc(Cl)c(C(=O)NC(Cc2ccccc2)C(N)=O)n1 (configuration not stated),Percent Effect,"30.3 µM, […]",6.553%
CN(C)S(=O)(=O)CCCOc1cccc(-n2ccnc2)c1,Percent Effect,"30.3 µM, […]",-0.5544%
CN(C)C[C@@H]1CN(C2CCN(c3ccc(Cl)cc3)CC2)C[C@@H]1CO,Percent Effect,"30.3 µM, […]",93.76%
Cc1ccc(N2CCC(N3C[C@@H](CN(C)C)[C@@H](CO)C3)CC2)cc1,Percent Effect,"30.3 µM, […]",38.77%
CNC(=O)CN(C)C1CCN(c2ccc(Cl)cc2)CC1,Percent Effect,"30.3 µM, […]",24.19%
OC(COCc1cccs1)Cn1cc(Cl)cn1 (configuration not stated),Percent Effect,"30.3 µM, […]",11.71%
CC(C)N1CCN(C(=O)c2csc3nc(-c4ccc(Cl)cc4)cn23)CC1,Percent Effect,"30.3 µM, […]",11.51%
O=C(c1csc2nc(-c3ccc(Cl)cc3)cn12)N1CCCC(CO)C1 (configuration not stated),Percent Effect,"30.3 µM, […]",-3.231%
CCC1CN(C(=O)c2csc3nc(-c4ccc(Cl)cc4)cn23)CCN1 (configuration not stated),Percent Effect,"30.3 µM, […]",94.25%
CN(CC1CCOCC1)C(=O)NCCCN1CCCCC1,Percent Effect,"30.3 µM, […]",19.46%
O=C(c1ccncc1)N1CCC(c2nc(O)cc(-c3cccnc3)n2)C1 (configuration not stated),Percent Effect,"30 µM, 30.03 µM",-2.25%
Cc1cc2occ(CC(=O)N3CCC4(CCCN(C)C4=O)C3)c2cc1Cl (configuration not stated),Percent Effect,"30.3 µM, […]",10.63%
CN(C)CC1(O)CCN(C(=O)Cc2ccc(Cl)c(Cl)c2)C1 (configuration not stated),Percent Effect,"30.3 µM, […]",1.329%
Cc1cc2occ(CC(=O)N3CCC(O)(CN(C)C)C3)c2cc1Cl (configuration not stated),Percent Effect,"30.3 µM, […]",50.58%
O=C(O)[C@@H]1CCN(C(=O)Cc2ccccn2)[C@@H]1c1ccc(F)cc1,Percent Effect,"30.3 µM, […]",8.228%
CCO[C@H]1C[C@@H](O)C12CCN(C(=O)CC(F)(F)F)CC2,Percent Effect,"30.3 µM, […]",-0.6132%
CN(C)CCNC(=O)c1sc2ccccc2c1C1CCC(CN)CC1.Cl (configuration not stated),Percent Effect,"30.3 µM, […]",63.37%
COCCNC(=O)c1sc2ccccc2c1C1CCC(CN)CC1.Cl (configuration not stated),Percent Effect,"30.3 µM, […]",18.8%
Cl.NCC1CCC(c2c(C(=O)NCCO)sc3ccccc23)CC1 (configuration not stated),Percent Effect,"30.3 µM, […]",15.08%
COCc1cccc(NS(=O)(=O)c2cc(C(=O)O)cs2)c1,Percent Effect,"30 µM, 30.03 µM",36.6%
